Results: the supplement of paper PMC12636033
± gives the standard deviation of the averaged measurements. Over roughly 33,000 sequences, “E-score (rank enrichment, -0.5 to 0.5)” has its median near -0.0043; the highest 2% begin near 0.24. The list comes from a sample in which the highest values are over-represented; it also holds similar and randomly drawn sequences.

System: 2Sp-muMax20 (muMax20 with two 2,6-bis(methyl)pyridine Cys staples)
Experiment: PBM 8-mer E-score (E-score (rank enrichment, -0.5 to 0.5)); higher = stronger preferential binding
Experimental: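 Protein binding microarray (universal PBM chip covering all 10-mers in fixed probe flanks) with chemically synthesized human Max(13-93) bHLH-LZ analogs (not full-length Max) bearing noncanonical residues (hArg, Tha, Aib, Nle at 65) and aromatic Cys staples. Read-out per 8-mer (and its reverse complement): E-score (rank-based enrichment, -0.5 to 0.5) and Z-score of median probe intensity.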

Sequence | PBM 8-mer E-score
GCGACCCA | -0.125 ± 0.0022
ACGTATAA | 0.125 ± 0.024
CGCCGCCC | 0.00789 ± 0.052
ACGTGCTG | 0.12 ± 0.063
ATTACTAC | 0.256 ± 0.011
ACGAGATG | -0.00212 ± 0.067
GTAATTGA | 0.0816 ± 0.034
ATATTGTC | 0.121 ± 0.03
ATATTTAA | 0.334 ± 0.019
GCCACCCA | -0.126 ± 0.068
ATCGAGAC | -0.161 ± 0.025
CCGAATAA | 0.0378 ± 0.031
GACATCTC | -0.202 ± 0.052
GAACAAAC | 0.046 ± 0.051
ATTGTACA | 0.26 ± 0.016
AGCGTGTG | 0.146 ± 0.035
ACCGAGCT | -0.158 ± 0.00061
TGCCGTAA | -0.113 ± 0.098
AAAATGGG | -0.206 ± 0.0038
CCCACTTA | 0.236 ± 0.023
GCTGCTGA | -0.206 ± 0.048
ACCCCAGG | -0.135 ± 0.03
AAAGGAGA | 0.0434 ± 0.019
TGTATACA | 0.315 ± 0.067
AACGGTCC | -0.298 ± 0.1

Sequence | PBM 8-mer E-score
TGTACACA | 0.283 ± 0.012
CGCTACCA | -0.1194 ± 0.00063
GCCTGCAA | -0.0187 ± 0.071
GTACCAAC | -0.0554 ± 0.078
GGCCCAAA | -0.117 ± 0.027
CTTTTTCA | 0.0855 ± 0.061
CCGGCAGA | -0.154 ± 0.1
ACGCCCCA | 0.284 ± 0.013
ACGCGTGC | 0.177 ± 0.049
CTAACCAA | -0.0414 ± 0.074
ATTATGTA | 0.252 ± 0.063
CCTATTAA | 0.154 ± 0.024
ATTAATTC | 0.229 ± 0.026
ATGCGCCG | -0.102 ± 0.045
GCCTCAAC | 0.0347 ± 0.072
CGCGTGCA | 0.263 ± 0.035
ATATTACA | 0.157 ± 0.058
GATCAGTA | 0.141 ± 0.0015
CTATTATA | 0.0957 ± 0.01
GTTCTCTA | -0.185 ± 0.098
CTATTTAA | -0.0484 ± 0.012
AATATTAA | 0.33 ± 0.029
ATAATACG | 0.177 ± 0.032
CGAAGGAA | -0.209 ± 0.023
GAAGCCCC | -0.0537 ± 0.047

Sequence | PBM 8-mer E-score
AACAAATA | 0.212 ± 0.063
CGCTTTAG | 0.0627 ± 0.011
GCCACGGC | -0.219 ± 0.036
ACCAATTC | -0.0718 ± 0.0024
ATACCATG | 0.102 ± 0.057
AGAAGCGA | -0.0304 ± 0.05
ACACGTGA | 0.412 ± 0.034
AAGGCCTT | 0.293 ± 0.052
ATGTGATA | 0.288 ± 0.051
ACGAAGAA | 0.16 ± 0.06
CTGTAAAA | 0.102 ± 0.0073
AATAAAAT | 0.103 ± 0.12
GTGATGTA | 0.268 ± 0.018
CACGTGGC | 0.357 ± 0.064
AAATACTA | 0.183 ± 0.026
ATGGTATG | 0.0455 ± 0.0021
ACAAGTCG | 0.0191 ± 0.009
GCGTGTTA | 0.103 ± 0.02
GCGAAGGA | -0.1 ± 0.011
ATCTAGTA | 0.0613 ± 0.095
AACATGTG | 0.36 ± 0.026
ACACCATC | 0.0694 ± 0.0049
CACGCGTG | 0.376 ± 0.015
CGCGACTC | 0.0134 ± 0.05
CTGCGTAA | -0.0976 ± 0.042

Sequence | PBM 8-mer E-score
GCCATCAA | 0.193 ± 0.0031
ATTGTACC | 0.0323 ± 0.019
GTGTACTA | 0.0822 ± 0.031
GGTGTTGA | 0.0564 ± 0.02
CGCCCTAC | -0.00866 ± 0.015
AATGAAGC | 0.0104 ± 0.028
AAGCATCC | -0.0641 ± 0.07
AAGATCTG | 0.0472 ± 0.038
AACGCGGA | -0.162 ± 0.14
ATTTGCCA | -0.024 ± 0.041
CTTAATGA | 0.0929 ± 0.029
ATAAAGCG | 0.0648 ± 0.005
AACCCCGA | 0.0376 ± 0.019
ATGAGGGC | 0.115 ± 0.015
ACACAGAA | 0.0709 ± 0.022
GGTATAAA | 0.134 ± 0.012
ACGTGACC | 0.149 ± 0.063
ATGCTTTA | 0.138 ± 0.081
CTAATGTA | 0.0902 ± 0.11
CATTAATA | 0.201 ± 0.014
CGTTAACA | 0.0471 ± 0.048
GTGTTAAC | -0.0129 ± 0.032
GAGCTTAC | 0.0525 ± 0.066
ACCACGCG | 0.363 ± 0.023
AGATACCA | 0.171 ± 0.03

Sequence | PBM 8-mer E-score
AGAGGGAG | 0.112 ± 0.027
ACGTTACT | 0.097 ± 0.078
CTACCCCC | -0.195 ± 0.12
GAAGTGTA | -0.0146 ± 0.06
ACGATGGA | -0.164 ± 0.01
CTTATCGA | 0.0942 ± 0.054
TACACTCA | 0.0543 ± 0.059
ATATAAAA | 0.3008 ± 0.00046
AATGAATT | 0.179 ± 0.031
CACTCAGG | 0.00926 ± 0.0019
GCCTTAGC | -0.154 ± 0.029
AACTATAC | 0.114 ± 0.06
TATCTTGA | 0.123 ± 0.099
CAAATGGC | -0.0435 ± 0.002
ATCACGTC | 0.0413 ± 0.035
AATAGTCA | 0.109 ± 0.0063
TATATACA | 0.11 ± 0.072
CGGTGAAC | 0.0144 ± 0.098
AACACACT | 0.249 ± 0.0053
ACATCATA | 0.244 ± 0.064
ACGTGTAA | 0.173 ± 0.072
CTGTATCC | 0.236 ± 0.0094
ATATATTA | 0.264 ± 0.012
GATATAAA | 0.191 ± 0.046
AAGGCCGT | 0.284 ± 0.012

Sequence | PBM 8-mer E-score
CAGCGGCC | -0.156 ± 0.048
CTGCATGC | 0.0733 ± 0.071
CACGGCCC | -0.216 ± 0.024
GAGAGACA | -0.174 ± 0.03
CATCTAGC | 0.114 ± 0.045
CACATATA | 0.328 ± 0.021
AGACATAC | -0.0281 ± 0.088
CTGGATCA | -0.158 ± 0.033
TAATATAA | 0.242 ± 0.035
ATATCATG | 0.147 ± 0.035
CATGTTAC | 0.256 ± 0.018
CTCCCCTA | 0.106 ± 0.087
ACGCGCGG | 0.156 ± 0.098
AAGTCAAA | 0.0188 ± 0.0089
ACAATTGG | 0.0427 ± 0.02
ACAAGCTC | -0.194 ± 0.011
ATACATAT | 0.258 ± 0.0069
ATAACAAC | 0.0625 ± 0.012
CCAGCTTA | -0.129 ± 0.07
CATCTATA | 0.288 ± 0.024
CTGGGGAA | -0.125 ± 0.026
AGCGCCAC | -0.0643 ± 0.017
CTCCTGCC | 0.0184 ± 0.066
TATGCCGA | -0.0358 ± 0.062
CAACCCCA | 0.264 ± 0.035

Sequence | PBM 8-mer E-score
ACTTCCGG | -0.229 ± 0.1
AAATATTA | 0.28 ± 0.067
ATATGATA | 0.2602 ± 0.0017
ACGTCCAT | -0.0323 ± 0.032
ATCTACTG | 0.0117 ± 0.033
ACAATAAC | 0.0634 ± 0.07
AGTCATAG | 0.0709 ± 0.034
TTATTAAA | 0.166 ± 0.054
GACTATAA | 0.0335 ± 0.072
AACACACA | 0.118 ± 0.081
ATCATGAA | 0.144 ± 0.037
CGGATCAA | -0.188 ± 0.075
AGTAATAT | 0.25 ± 0.05
GATTAAGA | -0.00249 ± 0.0063
CCACTGAA | -0.0273 ± 0.065
AGCTGTGG | -0.0756 ± 0.04
CCCACTGA | 0.0382 ± 0.01
AACGTGGA | 0.0553 ± 0.0092
ACGTGCCT | 0.257 ± 0.045
CATAATTC | -0.0185 ± 0.041
GCCAGAAA | 0.0632 ± 0.035
ACAATAAA | 0.256 ± 0.012
